From PubChem BioAssay (NCI)
About 79,000 compounds went through this panel and 15% of them were active in at least one assay; those are over-represented in the sample as a whole. Calls of active or inactive are those of the source. Rule as the data show it: active = growth inhibition above about 70%; inactive = the rest.

How the values were obtained:
[1] = NCI Yeast Anticancer Drug Screen. Data for the rad52 strain (AID 147);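 also: 0% = growth of vehicle-treated control cultures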; conditions: S. cerevisiae rad52 mutant growth inhibition, hits give high values
In short: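 Read-out: growth inhibition versus vehicle-treated controls. Cells were a DNA repair-deficient yeast strain treated with compounds.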

[2] = NCI Yeast Anticancer Drug Screen. Data for the rad50EPP+ strain (AID 151);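 also: 0% = growth of vehicle-treated control cultures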; conditions: S. cerevisiae rad50 mutant strain, hits give high values
In short: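 Growth inhibition read against vehicle controls in rad50EPP+ yeast, a strain altered in DNA damage repair, after compound exposure.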

[3] = NCI Yeast Anticancer Drug Screen. Data for the mgt1 strain (AID 153); conditions: S. cerevisiae mgt1 mutant growth inhibition, hits give high values
In short: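 mgt1 yeast grown with test compound; read-out is growth inhibition versus vehicle-treated cultures.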

[4] = NCI Yeast Anticancer Drug Screen. Data for the rad50 strain (AID 155);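 also: 0% = growth of vehicle-only cultures of the same strain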; conditions: S. cerevisiae rad50 strain growth inhibition, hits give high values
In short: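 Yeast carrying a defined DNA repair defect were exposed to test compounds, and growth was compared with vehicle-treated controls to give percent inhibition.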

[5] = NCI Yeast Anticancer Drug Screen. Data for the mec2-1 strain (AID 157); conditions: S. cerevisiae mec2-1 strain, hits give high values
In short: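 Yeast mec2-1 mutant treated with compound. Readout: growth inhibition vs vehicle controls.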

[6] = NCI Yeast Anticancer Drug Screen. Data for the rad14 strain (AID 159);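 also: 0% = growth of vehicle-treated control cultures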; conditions: S. cerevisiae rad14 strain growth inhibition, hits give high values
In short: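 Yeast cells carrying a defined DNA-repair defect were exposed to compounds, and growth inhibition was calculated relative to vehicle-treated control cultures.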

[7] = NCI Yeast Anticancer Drug Screen. Data for the sgs1 mgt1 strain (AID 161);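 also: 0% = growth of cultures given vehicle only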; conditions: S. cerevisiae sgs1 mgt1 strain, hits give high values
In short: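 Test agents were incubated with a DNA-repair-mutant yeast strain. Growth was then read and compared against vehicle-treated controls.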

[8] = NCI Yeast Anticancer Drug Screen. Data for the CLN2oe strain (AID 163);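 also: 0% = growth of vehicle-only control cultures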; conditions: S. cerevisiae CLN2oe strain, hits give high values
In short: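 Read-out: yeast growth inhibition, expressed relative to vehicle-only controls. The strain bears an engineered cell-cycle alteration.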

[9] = NCI Yeast Anticancer Drug Screen. Data for the cln2 rad14 strain (AID 165);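 also: 0% = growth equal to vehicle treated cultures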; conditions: S. cerevisiae cln2 rad14 strain, hits give high values
In short: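 cln2 rad14 yeast strain; compound exposure; growth inhibition read vs vehicle controls.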

[10] = NCI Yeast Anticancer Drug Screen. Data for the bub3 strain (AID 167); conditions: S. cerevisiae bub3 mutant strain, hits give high values
In short: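 Compounds were applied to a genetically altered yeast strain carrying a cell-cycle control defect. Growth inhibition was scored against vehicle-treated controls.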

[11] = NCI Yeast Anticancer Drug Screen. Data for the wt2 strain (AID 169);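 also: 0% = growth of vehicle-treated yeast cultures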; conditions: S. cerevisiae wt2 strain growth inhibition, hits give high values
In short: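 Read-out: growth inhibition versus vehicle-treated control cultures after compound exposure of the yeast strain.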

[12] = NCI Yeast Anticancer Drug Screen. Data for the mlh1 strain (AID 171);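 also: 0% = growth of vehicle-treated control cultures of the same strain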; conditions: S. cerevisiae mlh1 strain growth inhibition, hits give high values
In short: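 Read-out: growth inhibition versus vehicle controls. Strain: engineered yeast with a defined DNA repair or cell cycle defect, compound-treated.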

[13] = NCI Yeast Anticancer Drug Screen. Data for the sgs1 strain (AID 173);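 also: 0% = growth of vehicle-only control cultures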; conditions: S. cerevisiae sgs1 mutant, hits give high values
In short: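 Read-out: yeast growth inhibition relative to vehicle controls, following compound exposure of a strain with a defined DNA repair/cell cycle alteration.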

[14] = NCI Yeast Anticancer Drug Screen. Data for the mlh1 rad18 strain (AID 175); conditions: S. cerevisiae mlh1 rad18 strain growth inhibition, hits give high values
In short: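 Yeast w/ defined DNA-repair lesions; compound exposure; growth vs vehicle controls → % inhibition.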

[15] = NCI Yeast Anticancer Drug Screen. Data for the rad18 strain (AID 177); conditions: S. cerevisiae rad18 mutant growth inhibition, hits give high values
In short: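 Readout: growth inhibition vs vehicle controls. Cells: genetically altered yeast strain, DNA repair defect.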

[16] = at 5.0 µM (retest, dose inferred, filed as 0.5)
[17] = at 50.0 µM (retest, dose inferred, filed as 5.0)

Measured: growth inhibition

O=C1SS(=O)c2ccccc21 (stereo not drawn)
active: [1]; at 100.0 µM 76% | [3]; at 100.0 µM 83% | [4]; [17] 89% | [4]; at 100.0 µM 79% | [5]; [17] 99% | [5]; at 100.0 µM 83% | [7]; [17] 85% | [10]; [17] 96% | [10]; at 100.0 µM 89% | [14]; [17] 95% | [15]; at 100.0 µM 90%
inactive: [1]; at 1.2 µM 11% | [1]; at 3.7 µM 6% | [1]; at 11.0 µM 8% | [1]; at 33.0 µM 25% | [2]; at 1.2 µM 7% | [2]; at 3.7 µM 5% | [2]; at 11.0 µM 7% | [2]; at 33.0 µM 23% | [2]; at 100.0 µM 65% | [3]; at 1.2 µM 9% | [3]; at 3.7 µM 12% | [3]; at 11.0 µM 12% | [3]; at 33.0 µM 42% | [4]; at 1.2 µM 5% | [4]; at 3.7 µM 0% | [4]; [16] 32% | [4]; at 11.0 µM 2% | [4]; at 33.0 µM 26% | [4]; at 50.0 µM 34.1% | [5]; at 1.2 µM 5% | [5]; at 3.7 µM 18% | [5]; [16] 27% | [5]; at 11.0 µM -3% | [5]; at 33.0 µM 13% | [5]; at 50.0 µM 44.1% | [6]; at 1.2 µM -11% | [6]; at 3.7 µM -3% | [6]; at 11.0 µM -17% | [6]; at 33.0 µM -4% | [6]; at 100.0 µM 61% | [7]; [16] 34% | [7]; at 50.0 µM 50% | [8]; at 1.2 µM 7% | [8]; at 3.7 µM 13% | [8]; at 11.0 µM 17% | [8]; at 33.0 µM 24% | [8]; at 100.0 µM 57% | [9]; [16] 11% | [9]; [17] 38% | [9]; at 50.0 µM 5.75% | [10]; at 1.2 µM -5% | [10]; at 3.7 µM 2% | [10]; [16] 24% | [10]; at 11.0 µM -5% | [10]; at 33.0 µM 0% | [10]; at 50.0 µM 40.3% | [11]; at 1.2 µM 7% | [11]; at 3.7 µM 8% | [11]; at 11.0 µM 8% | [11]; at 33.0 µM 17% | [11]; at 100.0 µM 66% | [12]; at 1.2 µM 6% | [12]; at 3.7 µM 20% | [12]; at 11.0 µM 17% | [12]; at 33.0 µM 24% | [12]; at 100.0 µM 68% | [13]; at 1.2 µM -7% | [13]; at 3.7 µM 5% | [13]; at 11.0 µM 8% | [13]; at 33.0 µM 21% | [13]; at 100.0 µM 39% | [14]; [16] 57% | [14]; at 50.0 µM 0% | [15]; at 1.2 µM 13% | [15]; at 3.7 µM 15% | [15]; at 11.0 µM 15% | [15]; at 33.0 µM 39%
